# PubChem BioAssay (NCATS)
# Results filed as inconclusive are left out. A call without a number means that no potency is given here. Active and inactive are the calls of the source. Unless noted, the call rests on the fitted dose curve; in most records, active means well fitted curve in the direction sought with a large enough effect; inconclusive means small, poorly fitted or top-dose-only effect, or another doubt; inactive means no such curve, though single readings can be large; an effect the other way counts as inactive or inconclusive.
# Legend:
# [1] = target: Thioredoxin reductase 1, cytoplasmic (Rattus norvegicus) (UniProt O89049); test: qHTS Assay for Inhibitors of Mammalian Selenoprotein Thioredoxin Reductase 1 (TrxR1) (AID 488773); settings: Potency: inhibition;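 further: drop in NADPH fluorescence over an 8 min run after selenite addition; series mostly up to about 57 µM; nearly all actives have a fitted effect of over 40% in size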
# Summary of the method: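 Inhibition is scored from the loss of NADPH fluorescence between first and last reads of an 8-min kinetic run. Selenite (400 uM) was the substrate, added after 15 min compound preincubation at room temperature.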
# [2] = target: Flap endonuclease 1 (Homo sapiens) (UniProt P39748); test: qHTS Validation Assay for the Inhibitors of Human Flap endonuclease 1 (FEN1) (AID 488816)
# Summary of the method: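 Enzyme reagent 10 nM; cpds pinned; 15 min RT preinc.; substrate 50 nM final; reads t=0 and 15 min; no-enzyme buffer wells as neg. control; normalized data, 4-parameter Hill fit.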
# [3] = target: M-phase phosphoprotein 8 (Homo sapiens) (UniProt Q99549); test: qHTS Validation Assay for Inhibitors for MPP8 Chromodomain Interactions with Methylated Histone Tails (AID 488949); further: nearly all actives have a fitted effect of over 55% in size; further: potency means the concentration at half of the fitted maximal effect
# Summary of the method: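 AlphaScreen proximity signal from streptavidin donor and Ni-chelate acceptor beads (10 ug/mL each) reported binding of MPP8 to trimethyl-K9 H3(1-18) peptide, both at 50 nM. The complex formed 30 min before a 30 min compound exposure at room temperature, in PBS pH 7.4.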
# [4] = target: Chromobox protein homolog 1 (Homo sapiens) (UniProt P83916); test: qHTS Validation Assay for Inhibitors of HP1-beta Chromodomain Interactions with Methylated Histone Tails (AID 488953); further: nearly all actives have a fitted effect of over 50% in size; further: potency means the concentration at half of the fitted maximal effect
# Summary of the method: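 Disruption of preformed HP1-beta:H3K9me3 peptide complexes (both 50 nM, PBS pH 7.4 with 0.01% Tween-20) is measured by AlphaScreen after 30 min compound exposure at room temperature, using streptavidin donor and nickel chelate acceptor beads at 10 ug/mL final.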
# [5] = target: Methanococcus maripaludis chaperonin (MmCpn) (UniProt Q6LX38); test: High-Throughput Screening for Modulators of Cytosolic Chaperonin Activity: MmCpn Primary Screen (AID 488978);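 further: 50 nM MmCpn enzyme hydrolysing 30 µM ATP at 37 °C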
# Summary of the method: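 ATPase activity of 50 nM MmCpn was assayed with 30 uM ATP, 10 minutes at 37C, after a 5 min compound preincubation at room temperature. ADP production was read as HTRF emission at 590 and 665 nm.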
# [6] = target: Transient receptor potential cation channel subfamily V member 1 (Homo sapiens) (UniProt Q8NER1); test: HTS Assay for Compounds that Act as Enhancers of the Vanilloid Receptor 1 (AID 488979)
# Summary of the method: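 TRPV1 cells loaded with Fluo-8 calcium dye; compound added and Ca2+ signal (ex 480/em 520 nm) followed 3 min, then capsaicin at EC20 added and read 2 more min to detect enhancement.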
# [7] = target: Thyrotropin receptor (Homo sapiens) (UniProt P16473); test: qHTS Assay for Antagonists of the Thyroid Stimulating Hormone Receptor (AID 488980); further: series mostly up to about 58 µM
# Summary of the method: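 Inhibition of cAMP raised by EC80 TSH (4 nM final) was read by HTRF, with lysate cAMP competing against cAMP-d2 for cryptate antibody after 30 min at room temperature. The cells were transfected HEK293 held in phosphodiesterase inhibitor RO 20-1724 at 70 uM.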
# [8] = target: D(1A) dopamine receptor (Homo sapiens) (UniProt P21728); test: HTS Assay for Allosteric Agonists of the Human D1 Dopamine Receptor: Primary Screen for Agonists (AID 488981)
# Summary of the method: (§1)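 Tetracycline-induced HEK293 Trex D1 cells with forced coupling to calcium, loaded with no-wash calcium dye; kinetic fluorescence read 180 s after compound addition for agonism, then a further 180 s after an EC20 dopamine challenge for potentiation.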
# [9] = target: D(1A) dopamine receptor (Homo sapiens) (UniProt P21728); test: HTS Assay for Allosteric Agonists of the Human D1 Dopamine Receptor: Primary Screen for Potentiators (AID 488982)
# Summary of the method: as §1
# [10] = Validation screen for small molecules that induce genotoxicity in human embryonic kidney (HEK293T) cells expressing luciferase-tagged ELG1 (AID 493106)
# Summary of the method: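 Cells were dispensed at 2,000 per well, then 23 nL compound or DMSO was pinned in. After 16 hr at 37 °C and 5% CO2, ONE-Glo reagent was added. Luciferase activity was measured following 30 min at room temperature.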
# [11] = target: ATPase family AAA domain-containing protein 5 (Homo sapiens) (UniProt Q96QE3); test: Validation screen for small molecules that inhibit ELG1-dependent DNA repair in human embryonic kidney (HEK293T) cells expressing luciferase-tagged ELG1 (AID 493107); further: nearly all actives have a fitted effect of over 70% in size; further: potency means the concentration at half of the fitted maximal effect
# Summary of the method: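 Cells are dispensed in 1536-well format, then 5-fluorouridine and compound are pinned in. After a 16 hr incubation at 37 °C and 5% CO2, ONE-Glo is added and luciferase measured on a CCD imager.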
# [12] = target: Thyrotropin-releasing hormone receptor (Homo sapiens) (UniProt P34981); test: qHTS for Small Molecule Agonists and Allosteric Enhancers of Human TRH Receptor: Validation Screen for Agonists (AID 493127;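 active means calcium activation more than 3 SD above the typical response in the agonist read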;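 further: intracellular calcium rise by fluo-8 fluorescence before TRH EC20 addition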); settings: TRH receptor agonist cell assay; at 2 µM; stronger effect = higher value
# Summary of the method: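 Compounds are added by online pintool to dye-loaded TRHR cells while fluorescence is recorded every second. A rise in calcium signal during the agonist read marks activation; a later 10 nM TRH addition (EC20) serves the separate enhancer mode.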
# [13] = qHTS for Inhibitors of Cell Surface uPA Generation: Validation Assay (AID 493164);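 further: RAW 264.7 macrophage cells exposed to compound for 18 h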
# Summary of the method: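 ATP-Lite luminescence read-out: ATP remains high when uPA activity-dependent LF translocation into the cytoplasm is blocked. RAW 264.7 cells, 18 h compound exposure at 37 C; 7-point titration, 2.45 nM to 38.3 uM final.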
# [14] = target: Galactokinase (Homo sapiens) (UniProt P51570); test: qHTS Validation Assay for Inhibitors of Human Galactokinase (GALK) (AID 493189)
# Summary of the method: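 Inhibition was measured as remaining ATP, detected by luciferase luminescence after a 1 h room-temperature reaction. Final conditions: 5 nM GALK, 100 uM galactose, 35 uM ATP, pH 8.0 HEPES buffer.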
# [15] = Validation screen for small molecules that induce DNA re-replication in SW480 colon adenocarcinoma cells (AID 504364)
# Summary of the method: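 Image-based qHTS: compounds were incubated with SW480 cells for 48 hr, nuclei stained with Hoechst, and per-nucleus fluorescence intensity scanned to flag cells with excess DNA content.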
# [16] = target: Peptidyl-prolyl cis-trans isomerase NIMA-interacting 1 (Homo sapiens) (UniProt Q13526); test: qHTS Validation Assay to Find Inhibitors of Pin1 (AID 504536; active means well fitted inhibition curve with a large enough effect in the polarisation, with a control signal flat, not every such curve was filed as active; the % refers to the polarisation)
# Summary of the method: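 Fluorescence polarization competition: compounds (titration) displace HiFluor-488-labeled Pin1-1b peptide from Pin1 (0.3 uM final) in pH 7.5 HEPES buffer with DTT, 10 min at room temperature; %Activity normalized to no-enzyme wells, curves fitted.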
# [17] = target: Phosphoglycerate kinase, glycosomal (Trypanosoma brucei brucei) (UniProt P07378); test: qHTS Validation Assay to Find Inhibitors of Phosphoglycerate Kinase (AID 504547)
# Summary of the method: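 Compounds are pinned into the substrate/PGK mixture, and GAPDH (100nM final) is added to start the reaction by producing 1,3-BPG. After 60 minutes at room temperature, Kinase-Glo Plus is added and luminescence is measured 10 minutes later.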
# [18] = target: D(1A) dopamine receptor (Homo sapiens) (UniProt P21728); test: HTS Assay for Allosteric Agonists of the Human D1 Dopamine Receptor: Primary Screen for Antagonists (AID 488983);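 further: calcium flux response to an EC80 dopamine challenge measured with no-wash dye; nearly all actives have a fitted effect of over 65% in size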
# Summary of the method: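 Kinetic fluorescence at 1 cycle/sec tracked intracellular calcium in force-coupled, tetracycline-inducible HEK293 T-REx D1 cells. Loss of response to an EC80 dopamine dose, given 180 s after compound, marked antagonists.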
# [19] = Nrf2 qHTS screen for inhibitors: Validation (AID 493153; active means well fitted inhibition curve with a large enough effect in the main read-out, with a control signal flat, not every such curve was filed as active); settings: Potency: luciferase luminescence; viability change: measured here: cytotoxicity max response
# Summary of the method: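 A549 ARE_Fluc, 5% FBS OPTI-MEM; cpd titration, 18-24 h, 37°C/5% CO2. Read 1: CellTiter-Fluor (Ex 405/Em 525), cytotox. Read 2: luciferase lum, Nrf2 activity.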
# [20] = target: ATP-dependent 6-phosphofructokinase (Trypanosoma brucei brucei) (UniProt O15648); test: qHTS Assay to Find Inhibitors of T. brucei phosphofructokinase: hit validation (AID 492961);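 further: luminescence reports ADP formed as PFK phosphorylates fructose-6-phosphate with ATP; series mostly up to about 51 µM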
# Summary of the method: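 Inhibition of parasite PFK is measured as reduced ADP formation, quantified via luciferase after ATP depletion. Assay used 0.1 mM ATP, 0.5 mM F6P, 1.25 nM enzyme, 45 min incubation.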
# Sequence of Thyrotropin-releasing hormone receptor (Homo sapiens) (P34981 whole entry, looked up): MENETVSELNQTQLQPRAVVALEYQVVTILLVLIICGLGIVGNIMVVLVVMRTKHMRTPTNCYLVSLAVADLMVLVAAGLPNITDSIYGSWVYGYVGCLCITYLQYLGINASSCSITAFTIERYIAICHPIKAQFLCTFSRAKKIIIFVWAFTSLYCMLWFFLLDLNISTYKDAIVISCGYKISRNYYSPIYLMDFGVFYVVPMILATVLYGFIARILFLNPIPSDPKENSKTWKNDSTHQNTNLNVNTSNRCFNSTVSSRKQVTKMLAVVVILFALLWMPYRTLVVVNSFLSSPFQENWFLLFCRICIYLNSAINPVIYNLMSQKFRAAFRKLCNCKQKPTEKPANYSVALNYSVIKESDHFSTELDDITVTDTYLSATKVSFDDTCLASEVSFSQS
# Sequence of Galactokinase (Homo sapiens) (P51570 whole entry, looked up): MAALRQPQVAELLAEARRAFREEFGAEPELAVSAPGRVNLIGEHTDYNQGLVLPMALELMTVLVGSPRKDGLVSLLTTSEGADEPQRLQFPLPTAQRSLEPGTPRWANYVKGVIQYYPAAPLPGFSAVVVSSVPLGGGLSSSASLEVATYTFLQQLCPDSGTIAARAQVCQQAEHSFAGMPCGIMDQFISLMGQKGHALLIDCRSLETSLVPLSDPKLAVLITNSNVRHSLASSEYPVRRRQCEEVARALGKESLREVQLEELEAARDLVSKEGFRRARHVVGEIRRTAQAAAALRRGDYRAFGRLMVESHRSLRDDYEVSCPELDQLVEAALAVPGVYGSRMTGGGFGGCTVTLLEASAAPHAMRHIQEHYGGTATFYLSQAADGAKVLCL
# Sequence of ATPase family AAA domain-containing protein 5 (Homo sapiens) (Q96QE3 whole entry, looked up, the tested form may be a part): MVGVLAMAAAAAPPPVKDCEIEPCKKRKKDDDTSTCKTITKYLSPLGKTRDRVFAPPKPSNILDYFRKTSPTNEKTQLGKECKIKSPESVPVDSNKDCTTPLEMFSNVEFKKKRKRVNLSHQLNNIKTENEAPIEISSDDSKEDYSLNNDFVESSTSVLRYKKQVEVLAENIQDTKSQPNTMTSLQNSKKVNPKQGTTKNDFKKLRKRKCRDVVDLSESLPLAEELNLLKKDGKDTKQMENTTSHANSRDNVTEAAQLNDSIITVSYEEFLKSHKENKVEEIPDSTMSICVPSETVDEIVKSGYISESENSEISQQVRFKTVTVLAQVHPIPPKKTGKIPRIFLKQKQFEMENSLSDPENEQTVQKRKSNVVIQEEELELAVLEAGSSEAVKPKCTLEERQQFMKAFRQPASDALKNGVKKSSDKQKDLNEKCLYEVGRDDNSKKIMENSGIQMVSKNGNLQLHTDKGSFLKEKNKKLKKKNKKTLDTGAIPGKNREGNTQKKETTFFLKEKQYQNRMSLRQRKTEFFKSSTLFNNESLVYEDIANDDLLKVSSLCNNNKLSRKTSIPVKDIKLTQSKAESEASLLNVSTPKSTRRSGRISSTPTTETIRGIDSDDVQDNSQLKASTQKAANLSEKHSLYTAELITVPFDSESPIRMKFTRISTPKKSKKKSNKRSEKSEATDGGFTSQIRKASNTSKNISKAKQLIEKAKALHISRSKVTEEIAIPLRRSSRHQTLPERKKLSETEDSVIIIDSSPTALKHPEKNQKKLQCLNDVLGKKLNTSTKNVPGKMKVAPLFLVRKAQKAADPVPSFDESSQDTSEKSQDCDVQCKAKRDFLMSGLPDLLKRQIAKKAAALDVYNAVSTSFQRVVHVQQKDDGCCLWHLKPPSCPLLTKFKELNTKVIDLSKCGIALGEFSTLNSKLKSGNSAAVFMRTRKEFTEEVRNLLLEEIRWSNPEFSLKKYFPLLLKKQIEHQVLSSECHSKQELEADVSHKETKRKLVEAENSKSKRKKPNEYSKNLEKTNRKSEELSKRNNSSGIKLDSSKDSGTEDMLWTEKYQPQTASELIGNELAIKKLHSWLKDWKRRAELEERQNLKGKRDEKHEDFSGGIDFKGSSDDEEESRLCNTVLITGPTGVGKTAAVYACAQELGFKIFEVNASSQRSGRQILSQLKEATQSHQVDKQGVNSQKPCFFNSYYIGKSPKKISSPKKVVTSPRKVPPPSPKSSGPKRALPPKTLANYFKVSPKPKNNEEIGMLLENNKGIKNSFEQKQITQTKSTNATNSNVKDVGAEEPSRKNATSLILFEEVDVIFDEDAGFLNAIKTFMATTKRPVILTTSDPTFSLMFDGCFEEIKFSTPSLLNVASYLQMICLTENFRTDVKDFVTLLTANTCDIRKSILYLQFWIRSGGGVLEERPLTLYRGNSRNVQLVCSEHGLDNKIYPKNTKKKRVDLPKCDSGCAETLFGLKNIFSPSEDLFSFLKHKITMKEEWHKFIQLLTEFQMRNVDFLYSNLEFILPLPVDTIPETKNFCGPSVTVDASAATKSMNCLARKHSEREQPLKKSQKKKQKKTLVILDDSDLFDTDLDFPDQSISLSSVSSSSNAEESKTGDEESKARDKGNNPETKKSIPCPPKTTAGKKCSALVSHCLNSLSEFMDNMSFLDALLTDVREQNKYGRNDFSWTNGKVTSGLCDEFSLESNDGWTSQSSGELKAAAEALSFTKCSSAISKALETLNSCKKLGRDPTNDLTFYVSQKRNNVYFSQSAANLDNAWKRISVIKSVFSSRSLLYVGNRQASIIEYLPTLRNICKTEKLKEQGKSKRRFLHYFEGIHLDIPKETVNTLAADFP
# Sequence of M-phase phosphoprotein 8 (Homo sapiens) (Q99549 whole entry, looked up): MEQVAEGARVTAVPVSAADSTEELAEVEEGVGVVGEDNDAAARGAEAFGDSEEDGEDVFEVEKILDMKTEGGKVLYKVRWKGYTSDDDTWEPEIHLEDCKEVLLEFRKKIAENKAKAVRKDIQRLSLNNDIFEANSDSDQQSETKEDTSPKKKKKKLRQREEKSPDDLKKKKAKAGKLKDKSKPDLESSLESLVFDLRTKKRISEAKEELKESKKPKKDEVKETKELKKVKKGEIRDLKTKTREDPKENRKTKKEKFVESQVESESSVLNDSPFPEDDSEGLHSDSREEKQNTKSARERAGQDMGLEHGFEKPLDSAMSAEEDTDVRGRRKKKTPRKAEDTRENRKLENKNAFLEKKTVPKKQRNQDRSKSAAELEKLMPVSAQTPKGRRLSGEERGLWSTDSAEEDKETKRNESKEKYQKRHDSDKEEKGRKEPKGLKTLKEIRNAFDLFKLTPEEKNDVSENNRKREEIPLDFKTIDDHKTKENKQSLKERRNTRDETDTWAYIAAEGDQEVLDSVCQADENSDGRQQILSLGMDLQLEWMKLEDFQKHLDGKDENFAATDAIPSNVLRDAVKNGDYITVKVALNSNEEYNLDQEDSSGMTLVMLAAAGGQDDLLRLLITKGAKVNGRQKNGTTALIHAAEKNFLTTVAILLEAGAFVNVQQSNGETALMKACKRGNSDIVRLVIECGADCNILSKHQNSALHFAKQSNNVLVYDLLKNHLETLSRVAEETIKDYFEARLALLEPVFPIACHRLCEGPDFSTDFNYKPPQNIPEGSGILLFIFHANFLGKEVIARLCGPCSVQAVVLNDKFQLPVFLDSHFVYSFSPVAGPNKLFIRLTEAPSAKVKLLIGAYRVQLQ
# Sequence of D(1A) dopamine receptor (Homo sapiens) (P21728 whole entry, looked up): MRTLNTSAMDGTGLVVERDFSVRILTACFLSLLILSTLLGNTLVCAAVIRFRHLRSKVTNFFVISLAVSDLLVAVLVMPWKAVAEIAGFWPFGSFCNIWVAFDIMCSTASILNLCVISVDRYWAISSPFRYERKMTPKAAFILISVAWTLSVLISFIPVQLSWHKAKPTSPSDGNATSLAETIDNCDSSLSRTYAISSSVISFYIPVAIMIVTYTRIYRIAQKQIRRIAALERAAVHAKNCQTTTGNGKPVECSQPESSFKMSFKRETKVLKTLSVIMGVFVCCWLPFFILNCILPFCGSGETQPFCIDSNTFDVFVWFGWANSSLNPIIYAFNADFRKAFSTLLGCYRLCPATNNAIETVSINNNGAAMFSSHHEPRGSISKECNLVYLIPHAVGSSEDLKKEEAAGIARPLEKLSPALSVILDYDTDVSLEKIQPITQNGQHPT
# Sequence of Chromobox protein homolog 1 (Homo sapiens) (P83916 whole entry, looked up): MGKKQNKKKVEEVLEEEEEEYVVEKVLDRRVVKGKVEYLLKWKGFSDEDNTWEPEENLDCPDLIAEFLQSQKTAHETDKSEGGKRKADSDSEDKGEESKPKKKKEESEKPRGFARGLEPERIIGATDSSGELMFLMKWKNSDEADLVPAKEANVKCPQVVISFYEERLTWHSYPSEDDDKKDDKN
# Sequence of Peptidyl-prolyl cis-trans isomerase NIMA-interacting 1 (Homo sapiens) (Q13526 whole entry, looked up): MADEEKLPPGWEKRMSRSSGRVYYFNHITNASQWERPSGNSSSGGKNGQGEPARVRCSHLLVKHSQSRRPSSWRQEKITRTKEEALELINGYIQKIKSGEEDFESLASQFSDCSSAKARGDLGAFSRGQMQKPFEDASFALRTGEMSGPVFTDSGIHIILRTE
# Sequence of Thyrotropin receptor (Homo sapiens) (P16473 whole entry, looked up): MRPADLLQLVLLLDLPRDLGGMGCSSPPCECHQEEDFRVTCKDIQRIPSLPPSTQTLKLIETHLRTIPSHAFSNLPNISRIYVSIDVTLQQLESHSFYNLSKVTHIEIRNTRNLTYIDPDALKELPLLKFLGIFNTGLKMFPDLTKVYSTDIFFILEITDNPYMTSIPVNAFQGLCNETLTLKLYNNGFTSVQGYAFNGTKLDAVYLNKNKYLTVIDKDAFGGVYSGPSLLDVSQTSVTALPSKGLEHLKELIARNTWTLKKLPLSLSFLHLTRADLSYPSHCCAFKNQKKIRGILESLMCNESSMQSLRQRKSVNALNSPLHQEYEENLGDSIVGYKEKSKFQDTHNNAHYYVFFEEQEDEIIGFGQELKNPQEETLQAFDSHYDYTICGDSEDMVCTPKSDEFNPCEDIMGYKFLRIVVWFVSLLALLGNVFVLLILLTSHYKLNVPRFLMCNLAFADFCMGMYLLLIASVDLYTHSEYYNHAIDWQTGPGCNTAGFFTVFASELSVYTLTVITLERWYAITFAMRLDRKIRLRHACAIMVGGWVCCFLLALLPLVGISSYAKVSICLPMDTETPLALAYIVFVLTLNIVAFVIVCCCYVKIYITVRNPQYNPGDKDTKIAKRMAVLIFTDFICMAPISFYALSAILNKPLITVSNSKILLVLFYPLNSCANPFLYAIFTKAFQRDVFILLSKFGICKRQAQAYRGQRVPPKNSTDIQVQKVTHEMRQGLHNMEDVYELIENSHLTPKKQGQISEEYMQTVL
structure (smiles),measurement,setting,value
O=C1NCN(c2ccccc2)C12CCN(CCCC(c1ccc(F)cc1)c1ccc(F)cc1)CC2,Potency,[1],inactive
same,Potency,[2],inactive
same,Potency,[3],14.1 µM (active)
same,Potency,[4],39.8 µM (active)
same,outcome,[5],inactive
same,outcome,[6],inactive
same,outcome,[7],inactive
same,Potency,[8],inactive
same,Potency,[9],inactive
same,Potency,[10],inactive
same,Potency,[11],25.9 µM (active)
same,activation,[12],0.75% (inactive)
same,outcome,[13],inactive
same,outcome,[14],inactive
same,outcome,[15],inactive
same,outcome,[16],inactive
same,outcome,[17],inactive
CCN(CC)CCOCCOC(=O)C1(c2ccccc2)CCCC1,Potency,[1],inactive
same,Potency,[2],inactive
same,Potency,[3],inactive
same,Potency,[4],inactive
same,outcome,[5],inactive
same,outcome,[6],inactive
same,outcome,[7],inactive
same,Potency,[8],inactive
same,Potency,[9],inactive
same,Potency,[18],inactive
same,Potency,[11],inactive
same,Potency,[19],inactive
same,viability change,[19],0.933%
same,outcome,[13],inactive
same,outcome,[14],inactive
same,outcome,[15],inactive
same,outcome,[16],inactive
same,outcome,[17],inactive
N[C@@H](COP(=O)(O)O)C(=O)O,Potency,[1],inactive
same,Potency,[2],inactive
same,Potency,[3],inactive
same,Potency,[4],inactive
same,outcome,[5],inactive
same,outcome,[7],inactive
same,Potency,[8],inactive
same,Potency,[9],inactive
same,Potency,[18],inactive
same,Potency,[11],inactive
same,activation,[12],1% (inactive)
same,Potency,[19],inactive
same,viability change,[19],6.46%
same,outcome,[13],inactive
same,outcome,[16],inactive
same,outcome,[17],inactive
CCCCNC(=O)NS(=O)(=O)c1ccc(C)cc1,Potency,[1],inactive
same,Potency,[2],inactive
same,Potency,[3],inactive
same,Potency,[4],inactive
same,outcome,[5],inactive
same,outcome,[6],inactive
same,Potency,[8],inactive
same,Potency,[9],inactive
same,Potency,[18],inactive
same,Potency,[10],inactive
same,Potency,[11],inactive
same,activation,[12],1.25% (inactive)
same,Potency,[19],inactive
same,viability change,[19],-5.96%
same,outcome,[13],inactive
same,outcome,[14],inactive
same,outcome,[15],inactive
same,outcome,[16],inactive
same,outcome,[17],inactive
CCCCNc1ccc(C(=O)OCCN(C)C)cc1,Potency,[1],inactive
same,Potency,[2],inactive
same,Potency,[3],inactive
same,Potency,[4],inactive
same,outcome,[5],inactive
same,outcome,[6],inactive
same,outcome,[7],inactive
same,Potency,[8],inactive
same,Potency,[9],inactive
same,Potency,[18],inactive
same,outcome,[20],inactive
same,Potency,[10],inactive
same,Potency,[11],inactive
same,activation,[12],1.31% (inactive)
same,Potency,[19],inactive
same,viability change,[19],2.59%
same,outcome,[13],inactive
same,outcome,[14],inactive
same,outcome,[16],inactive
same,outcome,[17],inactive
C=CCc1ccccc1OCC(O)CNC(C)C (stereo not given),Potency,[1],inactive
same,Potency,[2],inactive
same,Potency,[3],inactive
same,Potency,[4],inactive
same,outcome,[5],inactive
same,outcome,[7],inactive
same,Potency,[8],inactive
same,Potency,[9],inactive
same,Potency,[18],inactive
same,Potency,[10],inactive
same,Potency,[11],inactive
same,activation,[12],0.312% (inactive)
same,Potency,[19],inactive
same,viability change,[19],-7.73%
same,outcome,[13],inactive
same,outcome,[14],inactive
same,outcome,[15],inactive
same,outcome,[16],inactive
same,outcome,[17],inactive
CCOC(=O)c1cnc2c(cnn2CC)c1NN=C(C)C,Potency,[1],inactive
same,Potency,[2],inactive
same,Potency,[3],inactive
same,Potency,[4],inactive
same,outcome,[5],inactive
same,outcome,[6],inactive
same,Potency,[8],inactive
same,Potency,[9],inactive
same,Potency,[18],inactive
same,outcome,[20],inactive
same,Potency,[11],inactive
same,Potency,[19],inactive
same,viability change,[19],-1.57%
same,outcome,[13],inactive
same,outcome,[16],inactive
same,outcome,[17],inactive
